KCNQ2 block: inhibitors of rat KCNQ2 potassium channel; CHO-K1 KCNQ2, FluxOR thallium flux, 20 min; active compounds read low; hit rate 1.1% among 310,000; O88943; AID 2156; B-score at 10 µM;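 active = fluorescence ratio B-score at most minus 3 library SDs, with starting brightness B-score within 2 library SDs, cut at about -5.5 in these data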
KCNQ2 pot: potentiators of rat KCNQ2 potassium channel | O88943 | CHO-K1 KCNQ2, FluxOR thallium flux fluorescence; active compounds read high | B-score at 10 µM | hit rate 0.54% among 310,000;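 active = fluorescence ratio B-score at least 3 SD of library B-scores, with initial fluorescence B-score within 3 of them, cut at about 5.3 in these data; same plate scores as AID 2156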;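 note: B-score of peak minus minimum over baseline fluorescence ratio after K+ and Tl+ stimulus; positive B-score means potentiation of KCNQ2 with more thallium influx and brighter signal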
Kir21 conf inh: confirmation of mouse Kir2.1 potassium channel inhibitors; shares compounds with KCNQ2 pot; Kir2.1-expressing cells, FluxOR thallium flux fluorescence; active compounds read low; Tl flux remaining, % of negative control (active compounds read low), % at 10 µM; hit rate 41% among 2,300; AID 2032;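 active = Primary-screen hit whose thallium flux fell at least 3 control SD below untreated wells in both duplicates, with normal baseline fluorescence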;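 note: 0% = blank wells without stimulus and 100% = stimulated no-compound controls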
HEK293 Tl flux: alters thallium flux in parental HEK293 cells, Kir2.1 counter-screen; shares compounds with KCNQ2 pot; FluxOR thallium flux fluorescence; 0% = unstimulated blank wells; FluxOR signal as % of negative control (100 = no effect), % at 10 µM; hit rate 19% among 2,300; AID 2105;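 active = dye signal at least 3 control SD above or below untreated wells in both duplicates, raw fluorescence within 3, either direction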;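 note: percent is based on the flux ratio of peak minus minimum fluorescence over baseline F0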
CHO-K1 ctr: parental CHO-K1 activity in KCNQ2 potentiator counter-screen; hit rate 43% among 1,200; shares compounds with KCNQ2 pot; parental CHO-K1 cells, FluxOR thallium flux fluorescence; zero = vehicle mean+3SD, 100% = vehicle-minus-blank window; activity increase over 3SD of controls, % at 10 µM; AID 2282;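 active = signal rise of at least 3 SD above the untreated control mean, in both duplicate wells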;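 note: counter screen of KCNQ2 potentiator hits so any rise reflects channel-independent effects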
KCNQ1 pot spec: selectivity of KCNQ2 potentiators: effect on human KCNQ1; CHO KCNQ1 stable, FluxOR thallium flux fluorescence; beyond 3SD, as % of vehicle-control signal; AID 2283; hit rate 28% among 1,200; activation over 3SD threshold, % at 10 µM; shares compounds with KCNQ2 pot;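 active = fluorescence ratio rise of at least 3 SD of vehicle wells above their mean, in both replicate wells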;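 note: 0% = vehicle mean plus 3 SD and 100% = vehicle minus unstimulated blank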
KCNQ2 pot conf: confirmation of rat KCNQ2 potassium channel potentiators; potentiation, less the hit threshold, % at 10 µM; CHO-KCNQ2 cells, FluxOR thallium flux fluorescence; AID 2287; hit rate 68% among 1,200; shares compounds with KCNQ2 pot;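 active = fluorescence ratio rising 3 SD or more over the vehicle control mean in both replicates, plus primary screen hit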;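 note: peak minus minimum thallium fluorescence divided by baseline after K/Tl stimulus; 0% = vehicle mean plus 3 SD and 100% = vehicle minus unstimulated blank difference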
Kir2-1 sel: mouse Kir2.1 off-target activity of KCNQ2 potentiators; activity over 3SD threshold, % at 10 µM; shares compounds with KCNQ2 pot; hit rate 2% among 1,200; HEK293 Kir2.1, FluxOR thallium flux fluorescence;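 active = fluorescence ratio rise of at least 3 SD above the vehicle-control mean, seen in both replicates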;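 note: 0% = vehicle mean plus 3 SD and 100% = vehicle minus no-stimulus blank window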
KCNQ2 W236L pot: rat KCNQ2 W236L mutant potentiation by KCNQ2 potentiators | AID 2558 | shares compounds with KCNQ2 pot | CHO KCNQ2-W236L, automated patch clamp current | hit rate 10% among 940 | current increase over 3SD of negative controls (%), active compounds read high, % at 25 µM;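 active = current increase at least 3 SD of the untreated controls above them in both duplicate recordings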
Target sequence (O88943 whole entry W236L, looked up): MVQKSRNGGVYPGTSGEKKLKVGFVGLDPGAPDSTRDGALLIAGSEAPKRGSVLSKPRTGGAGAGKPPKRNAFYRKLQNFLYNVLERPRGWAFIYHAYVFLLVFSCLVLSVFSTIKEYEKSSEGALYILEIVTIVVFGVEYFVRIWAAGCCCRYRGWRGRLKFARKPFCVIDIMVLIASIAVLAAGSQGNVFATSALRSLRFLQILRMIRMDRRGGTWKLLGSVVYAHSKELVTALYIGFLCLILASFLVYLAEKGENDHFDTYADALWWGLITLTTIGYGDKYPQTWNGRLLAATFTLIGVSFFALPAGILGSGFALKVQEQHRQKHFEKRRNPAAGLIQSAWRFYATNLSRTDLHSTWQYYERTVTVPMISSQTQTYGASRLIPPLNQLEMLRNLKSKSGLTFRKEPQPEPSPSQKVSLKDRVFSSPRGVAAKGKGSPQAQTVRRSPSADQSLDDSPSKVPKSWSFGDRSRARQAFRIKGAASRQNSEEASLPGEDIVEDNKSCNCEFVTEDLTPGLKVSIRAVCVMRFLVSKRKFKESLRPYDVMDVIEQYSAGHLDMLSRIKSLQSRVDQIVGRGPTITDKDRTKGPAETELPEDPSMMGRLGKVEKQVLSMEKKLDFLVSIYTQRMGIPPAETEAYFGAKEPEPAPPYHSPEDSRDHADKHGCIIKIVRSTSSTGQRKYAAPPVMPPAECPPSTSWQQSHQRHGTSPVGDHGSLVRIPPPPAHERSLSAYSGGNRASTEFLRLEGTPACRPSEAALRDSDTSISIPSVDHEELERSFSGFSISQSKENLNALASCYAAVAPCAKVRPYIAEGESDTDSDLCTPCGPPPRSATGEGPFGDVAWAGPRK
Active calls of the source: *; i = inactive; · = not tested or not shown; ! = not confirmed by another sample. In the library only some 1.6% were active in any assay of this set; here they are far more common.

SMILES	KCNQ2 block	KCNQ2 pot	Kir21 conf inh	HEK293 Tl flux	CHO-K1 ctr	KCNQ1 pot spec	KCNQ2 pot conf	Kir2-1 sel	others
CCOC(=O)N1CCN(C(=O)c2cc(COc3cccc(C(F)(F)F)c3)on2)CC1	i	0.66	·	·	·	·	·	·
Brc1nnc2n1-c1ccccc1Sc1ccccc1-2	i	1.9	28%*	66%*	·	·	·	·
CSCc1c(C(=O)NCCc2ccccn2)oc2ccccc12	i	·	·	·	·	·	·	·
Cn1c(=O)c(C(=O)NCc2ccccc2Cl)c(O)c2ccccc21	i	·	·	·	·	·	·	·
O=C(OCc1cccc([N+](=O)[O-])c1)c1ccncc1	i	6.6*	i	142%*	-5	-19	1.0*	-33	KCNQ2 W236L pot=i
Cc1nnc(C)n1/N=C/c1cc(Br)ccc1O	i	·	·	·	·	·	·	·
COc1ccc(CNc2ccccc2)cc1Br	i	·	·	·	·	·	·	·
Cn1c(-c2ccc3c(c2)OCO3)cnc1NCc1ccccc1Cl	i	0.69	·	·	·	·	·	·
O=C(NCc1ccccc1)c1cccc(COc2cc(Cl)ccc2Cl)c1	i	·	·	·	·	·	·	·
CC1(C)CC(=O)C(C(C2=C(O)CC(C)(C)CC2=O)c2ccco2)C(=O)C1 (stereo unspecified)	i	5.4*	i	i	135*	-10	42*	-44	KCNQ2 W236L pot=i
CCNC(=S)Nc1ccc(OCc2nc3ccccc3s2)cc1	i	·	·	·	·	·	·	·
Cc1cc(C)c(OC2(c3ccccc3)OC(=O)c3ccccc32)c(C)c1 (stereo unspecified)	i	·	·	·	·	·	·	·
O=C(CN1CCCC1)Nc1c(Cl)cccc1Cl	i	·	·	·	·	·	·	·
O=C(CSCc1ccc(Cl)cc1)NCc1ccccn1	i	·	·	·	·	·	·	·
O=c1ccsn1Cc1ccccc1	i	5.7*	·	·	-18	-17	-4	-63
CCc1ccccc1NC(=O)CNC(=O)c1ccc(-n2cncn2)c([N+](=O)[O-])c1	i	0.37	·	·	·	·	·	·
COc1cc(CN(C)CC2CCCN(CCc3ccc(F)cc3)C2)c(Cl)cc1O (stereo unspecified)	i	0.49	·	·	·	·	·	·
CC(C)=CC(=O)Nc1c(C)cc(C)cc1Cl	i	11*	i	i	-20	-20	28*	-27	KCNQ2 W236L pot=i
CCCn1c(=S)[nH]c2cc(C(=O)N3CCN(C4CCCCC4)CC3)ccc2c1=O	i	0.86	·	·	·	·	·	·
O=C1NC(=S)S/C1=C\c1cc2ccccc2nc1N1CCCCC1	i	5.5*	i	i	23*	-17	21*	-21	KCNQ2 W236L pot=i
CN(C)CCc1cc2c(c3c1ccc1ccccc13)OCO2	i	·	16%*	i	·	·	·	·
CCOC(=O)CSc1nc(Cc2ccccc2)nc2ccccc12	i	·	70%*	i	·	·	·	·
CCOC(=O)C1=C(C)NC(C)=C(C(=O)OCC)C1c1cn(-c2ccccc2)nc1-c1ccco1	i	11*	i	i	17*	86*	-12	-17
CC(C)c1cc(Br)ccc1OCCCN1C(=O)NC(C)(C)C1=O	i	·	i	i	·	·	·	·
Oc1ccccc1C1CC(c2cccs2)=NC(c2cccc(Br)c2)N1 (stereo unspecified)	i	·	·	·	·	·	·	·
SMILES	KCNQ2 block	KCNQ2 pot	Kir21 conf inh	HEK293 Tl flux	CHO-K1 ctr	KCNQ1 pot spec	KCNQ2 pot conf	Kir2-1 sel	others
CC1(C)COC(c2cccc(C3=NC(C)(C)CO3)n2)=N1	i	0.11	·	·	·	·	·	·
Oc1ccccc1CNc1ccc(Br)cn1	i	·	·	·	·	·	·	·
CCOC(=O)c1cc2c(=O)c3cc(C)ccc3oc2nc1C	i	1.5	·	·	·	·	·	·
Cc1nc(SCC(=O)c2cccs2)c2oc3ccccc3c2n1	i	6*	i	i	-16	-4	-7	-38	KCNQ2 W236L pot=i
CCC(=O)N(CCC(Cc1ccccc1)c1ccco1)Cc1ccco1 (stereo unspecified)	i	·	54%*	i	·	·	·	·
Cc1ccc2oc(=O)c3cc(C(=O)NCCCN4C(C)CCCC4C)sc3c2c1 (stereo unspecified)	i	0.18	·	·	·	·	·	·
Cc1ccc([N+](=O)[O-])cc1S(=O)(=O)NCC1COc2ccccc2O1 (stereo unspecified)	i	·	73%*	i	·	·	·	·
CC(=O)Nc1ccc(S(=O)(=O)Nc2ccccc2N2CCOCC2)cc1Cl	i	·	·	·	·	·	·	·
CC(NC(=O)COC(=O)C1CCC1)c1ccccc1 (stereo unspecified)	i	·	·	·	·	·	·	·
COc1ccc(Nc2cc(C)nc(NCc3ccccc3)n2)cc1	i	·	64%*	i	·	·	·	·
COc1ccc(OC)c(NC(=O)NC2CCCCCCC2)c1	i	12*	i	i	-15	-28	3.5*	-42	KCNQ2 W236L pot=i
CCCn1c(SCC(=O)NNC(=O)c2ccc(C)cc2)nnc1C(C)C	i	·	·	·	·	·	·	·
O=C(NC1CC2CCCC(C1)N2C(=O)Nc1ccccc1F)C1CC1 (stereo unspecified)	i	0.52	·	·	·	·	·	·
CCOc1ccc(N2CC(C(=O)Nc3ccc(S(=O)(=O)Nc4nccs4)cc3)CC2=O)cc1 (stereo unspecified)	i	·	·	·	·	·	·	·
O=S(=O)(c1cccc(NC(=S)Nc2ccc(Br)cc2Cl)c1)N1CCOCC1	i	·	·	·	·	·	·	·
O=C(CCl)Nc1ccccc1C(=O)NCc1ccccc1	i	0.02	·	·	·	·	·	·
COc1ccc(-n2cnc3c(cnn3CCC#N)c2=N)cc1	i	·	·	·	·	·	·	·
Cc1c(CCOC(=O)c2ccccc2)sc[n+]1Cc1ccccc1	i	·	·	·	·	·	·	·
Cc1sc2cc3c(c(C(=O)c4ccccc4)[n+]2c1C)-c1cccc2cccc-3c12	-8.2*	-8.2	27%*	64%*	·	·	·	·
O=C(NCCc1ccccc1)C1CCC(=O)N1C1CCCC1 (stereo unspecified)	i	0.31	·	·	·	·	·	·
Cc1ccc(Cn2c(=N)n(CC(O)COc3ccccc3)c3ccccc32)cc1 (stereo unspecified)	i	·	32%*	i	·	·	·	·
Cc1ccc(NC(=O)c2cc(-c3ccc(C)o3)nc3ccccc23)cc1	i	·	·	·	·	·	·	·
CCOC(=O)N1CCN(C(=O)CCN2C(=O)/C(=C\c3cccc(OC)c3)SC2=S)CC1	i	·	·	·	·	·	·	·
CC(Oc1ccccc1)c1ccnn1S(=O)(=O)c1ccccc1 (stereo unspecified)	i	·	52%*	i	·	·	·	·
O=C(NCc1ccccc1C(F)(F)F)C1CC(c2ccccc2[N+](=O)[O-])=NO1 (stereo unspecified)	i	0.07	·	·	·	·	·	·
O=C(NC1CCCCC1)C1CCN(C(=O)c2ccc(Cl)cc2)CC1	i	1.1	·	·	·	·	·	·
O=C(COC(=O)c1ccccc1C(=O)c1ccc(Cl)cc1)NCCc1ccccc1	i	·	·	·	·	·	·	·
